HCMV inh: human cytomegalovirus inhibition | 410,000 compounds, 4.5% hits | AID 1259415 | activity change, negative = inhibition, % at 57.5 µM | HFF cells, HCMV-luciferase reporter, 72 h; hits give low values; in the data active = activity change below about -60%; inconclusive = no clear call, values can overlap the other calls; inactive = above about -39%
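Inhibition of viral replication was scored as loss of reporter luminescence in HFFs infected with HCMV-luciferase (MOI 1 PFU/cell) for 72 h; compounds tested at 2 doses, normalized to buffer and Salinomycin controls.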
Sm TGR inh: inhibitors of Schistosoma mansoni thioredoxin glutathione reductase; 360,000 compounds, 3% hits; Q962Y6; purified TGR, DTNB reduction, TNB absorbance 405 nm; AID 485364; Potency, µM (doses to about 114 µM), actives largely listed as inhibitors; note: nearly all actives have a fitted effect of over 60% in size
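First, TGR (20 nM dispensed) and NADPH were mixed with compound. Second, a 15 min room-temperature incubation followed. Third, further NADPH and then DTNB were added to start the reaction. Finally, TNB absorbance was monitored kinetically.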
HCV inhibitor: HCV inhibition | Huh7.5.1 HCVcc-Cre infection, luciferase reporter, 44 h | Potency, µM (top dose mostly 41.8 µM), hits mostly inhibitors | 340,000 compounds, 3.4% hits | AID 651820
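HCVcc-Cre virus at an moi near 0.5 was added right after compound to cells cultured 4 h from seeding (1,000 cells/well). Luciferase activity was determined 44 h later, 15 min after substrate addition at RT.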
FMDV inh: antivirals against foot and mouth disease virus; FMDV antiviral cell-based qHTS; Potency, µM (top dose mostly 57.9 µM), most hits filed as inhibitors; 410,000 compounds, 1.2% hits; AID 1159524; calls by dose curve; tested in HEK293T cells; note: read-out not given here; nearly all actives have a fitted effect of over 45% in size
VACV mCherry inh: vaccinia inhibition (mCherry reporter); Vaccinia virus mCherry reporter infection, fluorescence; AID 720579; 310,000 compounds, 0.63% hits; Potency, µM (highest dose often 36.5 µM), usual class: inhibitors; calls by dose curve; tested in A549 cells; note: nearly all actives have a fitted effect of over 35% in size
Vaccinia Venus: inhibitors of vaccinia virus (Venus reporter) | 330,000 compounds, 0.46% hits | Potency, µM (series often up to 36.5 µM), most hits filed as inhibitors | Vaccinia virus Venus reporter expression, fluorescence | AID 720580; calls by dose curve; tested in A549 cells; note: nearly all actives have a fitted effect of over 30% in size
Large screens that a line does not name were inactive; ! = a repeat was not active. Most compounds without a hit are left out; they make up all but 9.3% or so of the library. Unless noted, calls come from the whole dose curve; as a rule, active = well fitted curve in the direction sought with a large enough effect; inconclusive = small, poorly fitted or top-dose-only effect, or another doubt; inactive = no such curve, though single readings can be large; an effect the other way counts as inactive or inconclusive.

CCOC(=O)c1ccc(Nc2cc(C)nc(-c3ccccc3O)n2)cc1	HCMV inh inconclusive, HCV inhibitor inconclusive (no result: FMDV inh)
Oc1ccccc1Nc1nc(NCc2ccco2)c2ccccc2n1	HCV inhibitor 13µM, FMDV inh inconclusive (no result: VACV mCherry inh, Vaccinia Venus)
CCCCc1nc(NCCNC(=O)c2ccccc2)c(C#N)c2c1CSC(C)(C)C2	HCMV inh -104, HCV inhibitor inconclusive, FMDV inh inconclusive, Vaccinia Venus inconclusive (no result: VACV mCherry inh)
N#CC1(C#N)CC(C=O)=C(N)C1(C#N)CC(=O)C12CC3CC(CC(C3)C1)C2 (stereo not given)	Sm TGR inh 40µM, FMDV inh 22µM
CCN(CC)S(=O)(=O)c1ccc(N2CCOCC2)c(NC(=O)c2cc3ccccc3o2)c1	HCMV inh -73.1 (no result: Sm TGR inh, HCV inhibitor)
O=C(NC(=S)Nc1nc2c(s1)CCCC2)c1ccccc1	HCV inhibitor inconclusive
COC(=O)CSc1nc2ccc(NC(=O)c3ccccc3C(=O)N3CCOCC3)cc2s1	HCMV inh -64
O=C(NCCOc1ccccc1)c1cccc2c1C(=O)c1ccc(Cl)cc1S2(=O)=O	HCV inhibitor 10µM
O=C(CC(=O)N/N=C/c1c(F)cccc1Cl)NCc1ccccc1	none
CC[N+](C)(C)CC/C=C1/c2ccccc2Sc2ccc(Cl)cc21	none
Cc1cc(Br)ccc1NC(=O)CN(C)C(=O)CSC(=S)N1CCCC1	VACV mCherry inh inconclusive
CCn1nc(C)cc1C(=O)N1CCCC(N2CCN(c3cccc(Cl)c3)CC2)C1 (stereo not given)	none (no result: HCV inhibitor, FMDV inh, VACV mCherry inh, Vaccinia Venus)
Cc1ccc(C2CC2c2n[nH]c(=S)n2-c2cccc(Cl)c2)cc1 (stereo not given)	none
COc1ccc(Br)cc1CSC(=N)N	HCMV inh inconclusive, HCV inhibitor inconclusive
CCN(Cc1ccccc1)C(c1ccc(Cl)cc1)c1nnnn1C(C)(C)C (stereo not given)	HCMV inh -97, FMDV inh inconclusive (no result: VACV mCherry inh)
Cc1nc2scc(C)n2c(=O)c1S(=O)(=O)Nc1ccc(N2CCN(S(C)(=O)=O)CC2)cc1	HCMV inh -83!, HCV inhibitor inconclusive, FMDV inh inconclusive
C=CC[C@H](CC(=O)N(CCO)Cc1ccccc1)C(=O)N[C@H](COC(=O)[C@@H](CC=C)CC(=O)OC(C)(C)C)Cc1c[nH]c2ccccc12	HCV inhibitor inconclusive, VACV mCherry inh inconclusive, Vaccinia Venus 11µM (no result: Sm TGR inh)
O=C1CCCN1C(=O)COc1ccccc1[N+](=O)[O-]	none
COc1cc(NC(=O)COc2ccccc2Cl)ccc1NC(=O)c1cccs1	HCV inhibitor 1.1µM
CC1(C)OC(c2ccccc2)=C/C(=C/C=Nc2ccccc2)O1	HCV inhibitor inconclusive
CCCCCCCCCCC[N+](C)(C)CC/C=C1/c2ccccc2Sc2ccc(Cl)cc21	Sm TGR inh 1.78µM, FMDV inh inconclusive, VACV mCherry inh inconclusive, Vaccinia Venus 11.2µM (no result: HCMV inh)
COCc1cc(C)[nH]c(=O)c1C#N	Vaccinia Venus inconclusive (no result: VACV mCherry inh)
O=C(c1ccc(S(=O)(=O)N2CCCCC2)cc1)N(c1ccccn1)C1CCCCC1	HCMV inh inconclusive
O=C(Nc1ccccc1F)Nc1cc(S(=O)(=O)N2CCOCC2)ccc1N1CCCC1	none
O=c1[nH]cc(CN2CCOCC2)c(=O)[nH]1	VACV mCherry inh inconclusive (no result: Sm TGR inh)
CCOC(=O)C1Nc2ccc(C(F)(F)F)cc2C2c3ccccc3CC12 (stereo not given)	HCV inhibitor inconclusive, FMDV inh 28µM, VACV mCherry inh inconclusive, Vaccinia Venus inconclusive (no result: Sm TGR inh)
C#CCOCCOCCOCCNc1nc(N2CCN(C(=O)CCCCCCCCCCNC(=O)[C@H](CO)n3cc(CCCSC)nn3)CC2)nc(N2CCN(C(=O)CCCCCCCCCCNC(=O)[C@H](CCCCN)n3cc(C[C@@H](C)CC)nn3)CC2)n1	HCV inhibitor inconclusive (no result: HCMV inh, FMDV inh, VACV mCherry inh, Vaccinia Venus)
O=C(COC(=O)Cn1cnc2ccccc21)Nc1cc2c(cc1Cl)C(=O)c1ccccc1C2=O	HCV inhibitor inconclusive (no result: Sm TGR inh)
Cc1cc(OCc2cc(C(=O)N3CCN(C)C(=O)[C@@H]3C)no2)cc(C)c1Cl	HCMV inh inconclusive, HCV inhibitor 13µM, FMDV inh inconclusive (no result: VACV mCherry inh, Vaccinia Venus)
CN(Cc1cccnc1)C(=O)c1cc(COc2ccc3c(c2)CCCC3)on1	HCMV inh -65 (no result: HCV inhibitor)
COc1ccc(-c2c(C)[nH]n3c(=O)c(Cc4ccccc4)c(C)nc23)cc1OC	HCV inhibitor inconclusive
O=C(NC(=S)N1CCN(c2ccccn2)CC1)c1ccccc1	none
Cc1ccc(CN2C3CCCC2CC(NC(=O)c2ccc(C)cc2)C3)cc1 (stereo not given)	HCMV inh inconclusive, HCV inhibitor 32µM (no result: Sm TGR inh, VACV mCherry inh, Vaccinia Venus)
COc1ccc(Oc2c(Cl)cnn(-c3ccc(Cl)c(Cl)c3)c2=O)cc1	HCV inhibitor inconclusive, FMDV inh 28µM (no result: VACV mCherry inh)
Cc1ccc(S(=O)(=O)NC2c3cccc4cccc(c34)C2Sc2nc(C)cc(C)n2)cc1 (stereo not given)	HCV inhibitor inconclusive
COc1ccc(C(=O)N=C2SC3CS(=O)(=O)CC3N2c2ccccc2)cc1OC (stereo not given)	none
C#CCOCCOCCOCCNc1nc(N2CCN(C(=O)[C@H]([C@@H](C)CC)n3cc([C@@H](N)Cc4ccc(O)cc4)nn3)CC2)nc(N2CCN(C(=O)[C@H](CCCCN)n3cc([C@@H](N)C(C)CC)nn3)CC2)n1 (stereo not given in full)	none (no result: HCMV inh)
CCOC(=O)c1cnc(-n2nc(C)cc2C)nc1NCCc1ccccc1	HCMV inh -92.4, FMDV inh inconclusive, VACV mCherry inh inconclusive, Vaccinia Venus inconclusive
N=C1c2ccccc2CN1NC(=O)c1ccc(Cl)cc1	none (no result: FMDV inh)
CCN(CC)c1cc(C)c2cc(NC(=O)/C=C/c3cc(OC)c(OC)c(OC)c3)ccc2n1	HCMV inh -100 (no result: HCV inhibitor)
O=C(CN1CCCc2ccccc21)N/N=C/c1ccccc1	none
O=C(c1ccco1)N1CCN(S(=O)(=O)c2ccc(Oc3ccccc3)cc2)CC1	HCMV inh inconclusive, HCV inhibitor 14µM, FMDV inh inconclusive (no result: VACV mCherry inh, Vaccinia Venus)
CCOc1ccc(Nc2oc(/C=C/c3cccc(OC)c3)nc2C#N)cc1	none (no result: HCV inhibitor)
C[C@]12CC[C@H](O)C[C@H]1CC[C@@H]1[C@@H]2C[C@@H](O)[C@]2(C)[C@@H](C3=CC(=O)OC3)CC[C@]12O	HCMV inh -99.9, HCV inhibitor 0.562µM, FMDV inh inconclusive, VACV mCherry inh 1.12µM, Vaccinia Venus 1.12µM
N#C/C(=C\c1ccccc1)c1ccccn1	none (no result: VACV mCherry inh, Vaccinia Venus)
CCN(CC)S(=O)(=O)c1ccc(N2CCOCC2)c(NC(=O)c2ccccc2)c1	none
CC1=C(C(=O)N(C)C)CC(CC(=O)NCCN2CCOCC2)C(=O)N1Cc1ccc(C(C)(C)C)cc1 (stereo not given)	none (no result: Sm TGR inh, HCV inhibitor)
O=C(Nc1ccc(-c2nc3cc(NC(=O)c4ccc(F)cc4)ccc3o2)cc1)c1ccc(F)cc1	none (no result: HCV inhibitor)
Nc1nc(N)nc(-c2ccc(Cl)c(Cl)c2)n1	HCV inhibitor inconclusive, VACV mCherry inh inconclusive, Vaccinia Venus inconclusive
COc1ccc(/C=C/C(=O)c2ccccc2O)cc1CN1CCOCC1	Sm TGR inh inconclusive, HCV inhibitor inconclusive, FMDV inh inconclusive (no result: HCMV inh, VACV mCherry inh)
O=C(NC1CCS(=O)(=O)C1)Oc1ccc(Cl)cc1 (stereo not given)	HCMV inh -106 (no result: VACV mCherry inh, Vaccinia Venus)
COc1ccc(C(=O)Oc2ccc(N(C)S(=O)(=O)c3ccccc3)cc2)cc1[N+](=O)[O-]	HCMV inh -99
O=C(NCc1cccnc1)c1cc(Sc2ccc(F)cc2F)nc2ccccc12	HCMV inh -64, HCV inhibitor 10µM, FMDV inh inconclusive
